Screens from PubChem.
This is a sample that favours compounds with a hit; in the whole collection about 1.1% have one here.
Vaccinia mCherry = inhibitors of vaccinia virus infection (mCherry reporter signal) | Potency, µM (titrated, usually from 36.5 µM), inactives show at the top dose activity change, negative = inhibition, hits mostly inhibitors | hit rate 0.63% among 310,000 | AID 720579 | Vaccinia virus mCherry reporter infection, fluorescence; calls by dose curve; tested in A549 cells; also: nearly all actives have a fitted effect of over 35% in size
AmpC inh detg = inhibitors of E. coli AmpC beta-lactamase with detergent; P00811; AmpC hydrolysis of nitrocefin, absorbance 480 nm, 0.01% Triton; Potency, µM (highest dose often 114 µM), inactives show at the top dose activity change, negative = inhibition, actives largely listed as inhibitors; hit rate 0.041% among 370,000;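 also: 0% = no-compound wells and -100% = no-enzyme wells; nearly all actives have a fitted effect of over 25% in size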
Target sequence (P00811 whole entry, looked up): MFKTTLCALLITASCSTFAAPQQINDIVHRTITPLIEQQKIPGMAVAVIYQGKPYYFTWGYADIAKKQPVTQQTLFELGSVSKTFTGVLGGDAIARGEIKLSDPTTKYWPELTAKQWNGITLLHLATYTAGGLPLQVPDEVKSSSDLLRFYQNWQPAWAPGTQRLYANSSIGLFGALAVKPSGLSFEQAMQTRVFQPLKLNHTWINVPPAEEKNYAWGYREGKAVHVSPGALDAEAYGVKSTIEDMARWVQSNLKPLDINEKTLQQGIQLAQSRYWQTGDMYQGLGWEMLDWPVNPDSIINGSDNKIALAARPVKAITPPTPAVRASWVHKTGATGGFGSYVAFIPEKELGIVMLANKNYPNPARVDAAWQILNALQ
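20 mM phosphate pH 7.0 + 0.01% (detergent screen) or 0.0001% Triton X-100; 5.3 nM AmpC reagent; cpd preinc 15 min RT; nitrocefin (800 uM stock) to start; A480 q20 s × 4 min; Activity was normalised to no-enzyme and no-compound control wells.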
Vaccinia Venus = inhibitors of vaccinia virus (Venus reporter); hit rate 0.46% among 330,000; Potency, µM (top dose mostly 36.5 µM), without a hit: at the highest dose activity change, negative = inhibition, hits mostly inhibitors; Vaccinia virus Venus reporter expression, fluorescence; calls by dose curve; tested in A549 cells; also: nearly all actives have a fitted effect of over 30% in size
AmpC no deterg = blocks E. coli AmpC beta-lactamase in detergent-free assay; P00811; AmpC nitrocefin hydrolysis, absorbance 480 nm, 0.0001% Triton; Potency, µM (top dose mostly 57.1 µM), without a hit: at the top dose activity change, negative = inhibition, usual class: inhibitors; hit rate 0.52% among 330,000; AID 485341;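 also: plate controls were no compound for no effect and no enzyme for full effect; nearly all actives have a fitted effect of over 20% in size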
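AmpC (5.3 nM in the dispensed reagent) in 20 mM phosphate pH 7.0 with 0.01% (detergent screen) or 0.0001% Triton X-100 was preincubated with compounds for 15 min at room temperature. Nitrocefin was then added from an 800 uM solution, and hydrolysis was followed at 480 nm.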
The depositor's hits bear a star; i = inactive; u = inconclusive; x = not tested or not shown; + = active, no number; ! = not active in a repeat; [ ] = dose if it differs, or a comment. Unless noted, calls follow the shape of the dose curve; as a rule, active = well fitted curve in the direction sought with a large enough effect; inconclusive = small, poorly fitted or top-dose-only effect, or another doubt; inactive = no such curve, though single readings can be large; an effect the other way counts as inactive or inconclusive. Unless noted, % is scaled to controls: 0 for no effect and ±100 for the full control effect; potency is read from the fitted curve at half-maximal effect.

SMILES | Vaccinia mCherry | AmpC inh detg | Vaccinia Venus | AmpC no deterg
CCCCCCN1C[C@H](n2cc(COC(=O)c3ccccc3)nn2)[C@@H](O)C[C@@H]1c1ccc(Cl)cc1 | u | x | 10µM* | x
Cc1ccc(N2CCN(C(=O)c3cc(-c4ccc(F)cc4)[nH]c3C)CC2C)cc1 (stereo not drawn) | 10µM* | -9.4% | u | 115.7%
CCOC(=O)c1c(NC(=O)CSc2nnc(-c3c[nH]c4ccccc34)n2C)sc2c1CCCC2 | u | -4.4% | u | 3.55µM*
O=C1NC[C@H](c2ccccc2)N(CC2CCCCC2)C1=O | i | -7.9% | -1.3% | -8.8%
COc1cc(C#Cc2c(-c3cncn3C)n(C)c3ccc(-c4ccc5[nH]ccc5c4)cc23)cc(OC)c1 | -23.7% | 5.3% | -24.1% | -16.9%
COc1ccc(NC(=O)c2cc(-c3ccc(C)c(C)c3O)n[nH]2)cc1Cl | -27.6% | u | -28.1% | 17.8µM*
Cc1ccc(N=Nc2ccc(O)c3ncccc23)cc1C | x | 6.5% | x | -25.0%
Cc1ccccc1NC(=O)Cc1nc(COC(=O)c2ccc(Cl)c(S(N)(=O)=O)c2)cs1 | -16.7% | -15.1% | -12.1% | 35.5µM*
COc1ccc2[nH]c(=O)c3c(c2c1)OC(C)(C)C=C3 | 12.6µM* | -3.9% | 11.2µM* | 43.9%
Cc1cc2c(c(-c3ccc(Cl)cc3)c1)OC(CNC(=O)CCC(=O)N(C)C)C2 (stereo not drawn) | -16.9% | x | -15.0% | x
NC(=O)c1ccsc1NC(=O)c1ccc(N2CCCC2=O)cc1 | -5.4% | 4.6% | -11.2% | 7.94µM*
Nc1ncnc2c1nc(-c1ccccc1)n2C1OC(CO)C(O)C1O (stereo not drawn) | 5.9% | x | 0.5% | x
O=C(N/N=C/c1ccccn1)c1cccc(NC(=O)c2ccccc2Cl)c1 | x | 1.2% | x | 17.8µM*
O=C(O)CCCC(=O)OCCCCc1cccs1 | x | u | x | -23.7%
CC1C(=O)N(Cc2cn(CC3CCCCC3)nn2)CCS(=O)(=O)N1Cc1ccc(-c2ccc(Cl)cc2)cc1 (stereo not drawn) | u | x | 11.2µM* | x
Cc1nn(-c2ccccc2)cc1/C=N/NC(N)=S | 11.2µM* | 5.0% | u | -31.6%
CCN(CC)c1ccc(/C=N/Nc2nc(C)cc(=O)[nH]2)c(O)c1 | 0.891µM* | u | u | 4.4%
O=C(O)Cc1ccc(N=Nc2c(O)c(C(=O)O)cc3ccccc23)cc1 | -4.7% | -14.5% | 6.0% | -39.3%
CC(=O)Nc1ccccc1-c1nc(CNC(=O)c2ccc(F)c(F)c2)c(C)o1 | i | x | -1.4% | x
CN(C)c1ccc(C=Nc2cnc3ccccc3c2)cc1 | -15.9% | x | -15.7% | x
CC[C@]12c3[nH]c4cc(-c5ccco5)ccc4c3CCN1C(=O)[C@@H](CC(=O)NCc1ccco1)C[C@@H]2C(=O)N1CCN(C(=O)c2ccco2)CC1 | -18.1% | x | u | 170.6%
Cc1ncc2c(c1CNC(=O)c1ccccc1F)CCN(C(=O)c1ccccc1-n1cccn1)C2 | -13.4% | x | -2.7% | x
O=C(CSc1nnc(SCc2cccc3ccccc23)s1)c1ccc2c(c1)OCO2 | -9.5% | -8.9% | -0.6% | 25.1µM*
CC(=O)Nc1nnc(-c2ccc(Cl)s2)o1 | i | 5.4% | -14.9% | 1.58µM*
Fc1ccc(CNc2ncnc3nc[nH]c23)cc1 | 4.2% | x | -17.5% | x
SMILES | Vaccinia mCherry | AmpC inh detg | Vaccinia Venus | AmpC no deterg
CNCc1ccccc1Sc1cccc2ccccc12 | -19.2% | 3.1% | -26.5% | 23.4%
Cc1ccc(NC2=C(NC(=O)c3ccccc3)C(=O)c3ccccc3C2=O)cc1Cl | u | 0.7% | u | 20µM*
CCN(CC)CC(C)(C)C(=O)/C=C/c1ccc(/C=C/C(=O)C(C)(C)CN(CC)CC)cc1 | u | x | 11.2µM* | x
CC(C)CCNC(=O)C1C2C=CC3(CN(Cc4ccccc4Cl)C(=O)C13)O2 (stereo not drawn) | -18.5% | u | -13.8% | 8.91µM*
C/C(=N/Nc1ccnc2cc(Cl)ccc12)c1ccc(N)cc1 | 8.91µM* | -7.2% | u | -23.6%
COc1cc(OC)c2nc(-c3cc4c(c(OC)c3)OCCN(C(=O)CC3NC(=O)c5ccccc53)C4)cc(C)c2c1 (stereo not drawn) | -9.7% | x | -9.9% | x
CCCCNc1c(-c2ccc(OC)c(SC(C)CC)c2)nc2ccc(C)cn12 (stereo not drawn) | u | x | -15.6% | 30.7%
Cc1cccc(C(=O)N[C@H](C(=O)Nc2nnc(C3CC3)s2)C(C)C)c1 | -14.1% | -6.6% | -13.7% | -29.7%
Cc1nc(NS(=O)(=O)c2ccccc2)sc1NC(=O)Nc1ccc(Cl)cc1 | x | -13.3% | x | 15.8µM*
O=C(NC(=S)Nc1ccccc1C(=O)O)c1cncc(Br)c1 | -3.9% | u | -4.6% | -30.6%
O=C(N/N=C/c1cc(Cl)ccc1O)C(=O)Nc1ccccc1OC(F)(F)C(F)F | 14.1µM* | -7.0% | u | -17.3%
Cc1cc(C(=O)NCC2CCC3(CCN(Cc4cc(F)ccc4F)CC3)O2)n(C)n1 (stereo not drawn) | -19.6% | x | -11.3% | x
Cc1ccc(C(=O)c2coc3c2C(=O)C(=O)c2ccccc2-3)cc1 | -10.5% | 2.0% | 3.2% | -39.1%
CCC1C(=O)NCCN1Cc1ccc2c(c1)CN(Cc1ccc3c(c1)OCCO3)CCO2 (stereo not drawn) | -8.6% | x | -6.1% | x
Cc1ccccc1-c1ccccc1CN1[C@@H](C(C)C)COCCS1(=O)=O | i | x | -7.1% | 31.2%
COc1cc(/C=C/C(=O)NC(=O)c2ccccc2O)ccc1OC(C)=O | 5.62µM* | u | u | -42.8%
CN(C)c1ccc(/C=C/c2c([N+](=O)[O-])c(=O)n(C)c(=O)n2C)cc1 | x | 4.6% | x | -7.0%
Cc1cnc(-n2ncc(C(=O)N[C@H]3CCCCNC3=O)c2C2CC2)nc1-c1cccs1 | -11.2% | x | -5.1% | x
O=C(C[n+]1cccc(Br)c1)c1ccc(I)cc1 | i | x | -9.3% | x
CC(=O)Oc1ccc2c(c1)CC[C@@H]1[C@@H]2CC[C@]2(C)[C@@H](O)CC[C@@H]12 | i | x | -9.5% | x
O=C(COC(=O)C12CC3CC(CC(Br)(C3)C1)C2)Nc1ccc2[nH]c(=O)[nH]c2c1 | -13.5% | -1.1% | -11.8% | 31.6µM*
COc1ccc(OC)c(C2=NOC(C(=O)Nc3cc(C)nn3-c3ccccc3)C2)c1 (stereo not drawn) | + | 2.2% | u | 3.1%
CC(C)=CCc1c2c(c(O)c3c(=O)c4c(oc13)-c1cc(O)c(O)cc1OC4C=C(C)C)C=CC(C)(C)O2 (stereo not drawn) | 11.2µM* | x | u | x
Cc1ncc2c(c1CNC(=O)c1ccc3c(c1)OCO3)CCN(C(=O)c1cc3ccccc3o1)C2 | -10.7% | x | 5.9% | x
COc1ccc(NC(=O)c2ccccc2[N+](=O)[O-])cc1 | -12.9% | u | -6.9% | -8.1%
CCn1c(Sc2ccc([N+](=O)[O-])cn2)nnc1-c1ccco1 | 12.6µM* | 1.9% | u | -21.5%
Cc1ccc(-c2csc(N3CCC(NS(=O)(=O)c4ccc5c(c4)OCCO5)CC3)n2)cc1 | u | -1.3% | 8.91µM* | 6.6%
CC(C)N1C(=O)/C(=C\c2nc3ccccc3c(=O)n2-c2ccccc2)c2ccccc21 | 11.2µM* | u | u | 5.9%
Cc1c(C(=O)N2CC3CCC2C3)sc2ncnc(NCCc3c[nH]c4ccccc34)c12 (stereo not drawn) | u | x | -25.1% | x
COC(=O)N1C(=O)[C@@](Cc2ccccc2)(c2ccccc2)N1C(=O)OC | u | -14.8% | u | -21.8%
